This passage reports binding signal results from PMC10726135, “HNF4α isoforms regulate the circadian balance between carbohydrate and lipid metabolism in the liver”.

Over roughly 18,000 sequences, “log2 normalized intensity” has its median near 0.36; the highest 2% begin near 7.3. The sample holds the highest values, similar sequences and a random draw of the others, so the mix is not that of the screen.

The target of the assay is T1, HNF4alpha8 (COS-7 nuclear extract) (Homo sapiens, UniProt P41235-5 1-452).
T1 sequence: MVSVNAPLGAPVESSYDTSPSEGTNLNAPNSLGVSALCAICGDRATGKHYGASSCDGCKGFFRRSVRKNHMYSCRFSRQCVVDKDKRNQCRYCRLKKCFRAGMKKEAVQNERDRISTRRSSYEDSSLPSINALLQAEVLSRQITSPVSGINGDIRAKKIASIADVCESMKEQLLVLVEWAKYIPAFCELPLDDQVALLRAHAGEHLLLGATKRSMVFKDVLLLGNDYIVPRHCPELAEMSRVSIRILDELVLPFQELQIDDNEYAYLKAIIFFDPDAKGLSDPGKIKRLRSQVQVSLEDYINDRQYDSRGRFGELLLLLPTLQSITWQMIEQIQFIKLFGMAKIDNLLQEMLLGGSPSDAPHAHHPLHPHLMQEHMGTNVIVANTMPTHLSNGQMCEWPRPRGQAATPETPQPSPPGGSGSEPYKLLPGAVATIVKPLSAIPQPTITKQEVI
Put plainly: protein-binding microarray; COS-7 nuclear extract on double-stranded Agilent 4x180k PBM; binding buffer, salt, pH and temperature not given in the material; high values mean tight binding. The settings on record: chain copies: 2; label: 3' end of strand 1 on the slide; dsDNA, one strand shown. Put shortly:
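Nuclear extracts from COS-7 cells expressing a transiently transfected human HNF4α isoform were put on a custom Agilent SurePrint G3 4x180k array carrying ~44,000 double-stranded ~60-nt test sequences in quadruplicate. Imaging used an Agilent G2565CA scanner at 2-µm resolution. Binding signal is the background-corrected, normalized gProcessedSignal from Agilent software.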
With “AGGACTTTGGACCGTCTTGTGGATCCTTGGGCCTAGGGAGATTAGAGTATCGGTCGA”, the binding signal was 5.27 log2 normalized intensity.

Turning to “ATGTCTCCAGAAACCAACCTTTGATCATTCGCCTAGGGAGATTAGAGTATCGGTCGA”, the binding signal was 5.75 log2 normalized intensity.

As for “GTTCTATGGGATGACCTTTGAGCAATAGGAGCCTAGGGAGATTAGAGTATCGGTCGA”, the binding signal came out at 6.05 log2 normalized intensity.

As to “GAATGGCCAGAGTTCCTGTGCAAGCCCCTGGCCTAGGGAGATTAGAGTATCGGTCGA”, the binding signal came out at -0.986 log2 normalized intensity.

Regarding “CAGAAGTCATGTCTCATTGCCCCTTGAGCTGCCTAGGGAGATTAGAGTATCGGTCGA”, the binding signal was determined as 3.87 log2 normalized intensity.

As for “TCCTCTCTCCCACAAGGGCAGCCCTGTTTAGCCTAGGGAGATTAGAGTATCGGTCGA”, the binding signal worked out at -0.515 log2 normalized intensity.

Take “GATAGATATGTTGAAGTGACTAAATGAGAAGCCTAGGGAGATTAGAGTATCGGTCGA”: the binding signal is -0.611 log2 normalized intensity.

Turning to “GGTTCTTCCACGACTCCCCCGCTCACCCCTGCCTAGGGAGATTAGAGTATCGGTCGA”, the binding signal is 5.08 log2 normalized intensity.

In the case of “GGACTGTGACCCCACCTCTCAGACAGAGCTGCCTAGGGAGATTAGAGTATCGGTCGA”, the binding signal turned out to be 3.8 log2 normalized intensity.

Take “CCCACAGAGGGGGTTTGTTTTTTGCCCTTTGCCTAGGGAGATTAGAGTATCGGTCGA”: the binding signal was 5.27 log2 normalized intensity.

Regarding “GAGGAAAACCAGCTCAGTGGAAATTGTCCTGCCTAGGGAGATTAGAGTATCGGTCGA”, the binding signal was 0.989 log2 normalized intensity.

For “AGCCCTTATATCCACATGGGTCCAAAGTTCGCCTAGGGAGATTAGAGTATCGGTCGA”, the binding signal came to 9.47 log2 normalized intensity.

Take “TTTCTGTTTGTCTTACTGTGTTGTCGTATTGCCTAGGGAGATTAGAGTATCGGTCGA”: the binding signal was determined as 2.11 log2 normalized intensity.

Turning to “TTTATCCTTTTTTGAAGGTTAAAGTCCATTGCCTAGGGAGATTAGAGTATCGGTCGA”, the binding signal amounted to 7.82 log2 normalized intensity.

Consider “CGCTGCGGGTCACGTGCCGCTGCGGGTCACGCCTAGGGAGATTAGAGTATCGGTCGA”, for which the binding signal worked out at 2.61 log2 normalized intensity.

On to “TGTATACTTATGTAGAAAGATATCTCTGTGGCCTAGGGAGATTAGAGTATCGGTCGA”, for which the binding signal is 1.3 log2 normalized intensity.

For the sequence “TCCTATTCGGTGCTGACCTTTGTTCACATTGCCTAGGGAGATTAGAGTATCGGTCGA”, the binding signal was found to be 6.64 log2 normalized intensity.

Turning to “ACATGACCTTTGTCCGTTCCTGCCTGGAGCGCCTAGGGAGATTAGAGTATCGGTCGA”, the binding signal stood at 5.37 log2 normalized intensity.

As for “GGCATTAATTCTTCTTTGAAAGTTTGGTGGGCCTAGGGAGATTAGAGTATCGGTCGA”, the binding signal came out at 1.65 log2 normalized intensity.

As to “CCATTTATAAGAAACTGCTCCTGCTTGGGAGCCTAGGGAGATTAGAGTATCGGTCGA”, the binding signal amounted to -0.881 log2 normalized intensity.

Take “GTGTCAACATGGACTTTGTTGTTTGCCTCTGCCTAGGGAGATTAGAGTATCGGTCGA”: the binding signal came to 4.08 log2 normalized intensity.

On to “CATAGCAAGAGTGACCTTTGCTCCAGTTCCGCCTAGGGAGATTAGAGTATCGGTCGA”, for which the binding signal stood at 8.19 log2 normalized intensity.

Regarding “TTGCCCCTTTGACCCTCGGGCCTCCCTAGAGCCTAGGGAGATTAGAGTATCGGTCGA”, the binding signal stood at 4.81 log2 normalized intensity.

Regarding “CACCACTAGGAAACTGACCTTTGCTCATGAGCCTAGGGAGATTAGAGTATCGGTCGA”, the binding signal turned out to be 7.58 log2 normalized intensity.

As for “GGCGCCGCTCTGAGTGACCTTTCACCCGCGGCCTAGGGAGATTAGAGTATCGGTCGA”, the binding signal stood at 7.77 log2 normalized intensity.

For “TGCCCTATGTCCTCCAGCTCTTGGGGAACAGCCTAGGGAGATTAGAGTATCGGTCGA”, the binding signal came to 0.218 log2 normalized intensity.

“CTGTTTCTTTGTGTGTCAACAGAGTGCTTAGCCTAGGGAGATTAGAGTATCGGTCGA”: the binding signal turned out to be 1.48 log2 normalized intensity.

As for “ACCATTAACCCTACAGTCCTGCCACATCCCGCCTAGGGAGATTAGAGTATCGGTCGA”, the binding signal stood at -0.385 log2 normalized intensity.

As to “CTTTGCCCTCCCTAAATCCAGAGGTATTTGGCCTAGGGAGATTAGAGTATCGGTCGA”, the binding signal is 2.04 log2 normalized intensity.

On to “TCTAGATGGGGTTGAGCAGACTAAAGGACTGCCTAGGGAGATTAGAGTATCGGTCGA”, for which the binding signal stood at -0.482 log2 normalized intensity.

For the sequence “GGGGTCAAAGTCCCCTGAGCTTGAGTCCATGCCTAGGGAGATTAGAGTATCGGTCGA”, the binding signal amounted to 6 log2 normalized intensity.

In the case of “TCTTCTTCTGGGGACTTCGGTCTTTTTTCTGCCTAGGGAGATTAGAGTATCGGTCGA”, the binding signal came out at 2.67 log2 normalized intensity.

Regarding “CTTTATACCTGTACGTTACTCTGTACCTCGGCCTAGGGAGATTAGAGTATCGGTCGA”, the binding signal was 1.8 log2 normalized intensity.

For the sequence “GGAGACCACTGGTGTAAGCTCTGGAGTCCAGCCTAGGGAGATTAGAGTATCGGTCGA”, the binding signal was determined as 1.64 log2 normalized intensity.

Consider “AGATGACCTTTGCCCTTGACTTTTTGTGGGGCCTAGGGAGATTAGAGTATCGGTCGA”, for which the binding signal amounted to 7.72 log2 normalized intensity.

Consider “GCCACCCATCAGTGGACTTTGACCTTGTTTGCCTAGGGAGATTAGAGTATCGGTCGA”, for which the binding signal is 10.8 log2 normalized intensity.

For the sequence “TGGCACTGAAGAATGTCTAAATCTGAAGGAGCCTAGGGAGATTAGAGTATCGGTCGA”, the binding signal worked out at -0.983 log2 normalized intensity.

Regarding “AGTTGGAAAATATTTCTCTGAACTTTGACCGCCTAGGGAGATTAGAGTATCGGTCGA”, the binding signal was 8.68 log2 normalized intensity.

Turning to “TGGACTTTGAACCTCTCTTCTTTTTCGTCTGCCTAGGGAGATTAGAGTATCGGTCGA”, the binding signal came to 7.42 log2 normalized intensity.

As to “GCTGACCTTTGGTCTAAACCTACTTAGATCGCCTAGGGAGATTAGAGTATCGGTCGA”, the binding signal was determined as 4.73 log2 normalized intensity.

For “GGACTTTGGCCTTACTTGGCCTGTTTGCTGGCCTAGGGAGATTAGAGTATCGGTCGA”, the binding signal is 5.89 log2 normalized intensity.

For the sequence “GACTATTTTATTTTCCCCCTTTGAAGTCTGGCCTAGGGAGATTAGAGTATCGGTCGA”, the binding signal was 3.2 log2 normalized intensity.

With “ATCACTGAAGCGACCCCTCGAGGCAACCTTGCCTAGGGAGATTAGAGTATCGGTCGA”, the binding signal turned out to be 1.75 log2 normalized intensity.
